The source of these data is PubChem BioAssay AID743279 (National Center for Advancing Translational Sciences (NCATS), 2014).

The structures appear in SMILES notation. The whole screen tested about 360,000 compounds, of which about 17,000 (4.7%) were called active. Inconclusive results (about 5%) are left out. The full list was thinned out, with actives kept by preference. Values without a mark were called inactive. Cut-off read from the data, not from the text of the source: active = activity change below about -50%; inconclusive = mostly about -30% to -49%; inactive = weaker than that.
% is set by controls: 0 for no effect and ±100 for the full control effect.

The assay can be described thus: qHTS for Inhibitors of Inflammasome Signaling: IL-1-beta AlphaLISA Primary Screen. As to conditions: THP-1 LPS/ATP IL-1B secretion, 16 h; at 57.5 µM, hits give low values. The text has this: Inflammasomes are a set of intracellular multi-protein complexes that enable autocatalytic activation of inflammatory caspases and drive the innate immune response to counter harmful agents. […] A qHTS assay, based on AlphaLISA technology, was developed to screen the Molecular Libraries Small Molecule Repository (MLSMR) to look for novel inflammasome inhibitors. The assay detects IL-1B using AlphaLISA anti-IL-1B acceptor and donor beads. A decreased emission signal, indicating reduced IL-1B secretion, is the desired outcome for this assay. NIH Chemical Genomics Center [NCGC] NIH Molecular Libraries Probe Centers Network [MLPCN] MLPCN Grant: MH095513 Assay Provider: Shyam Biswal Ph.D., Johns Hopkins University Immunity. 2012 Jul 27;37(1):85-95. PMID: 22819042 [2] Curr Pharm Des. 2012;18(16):2320-8. PMID: 22390695
Three microliters containing 3000 THP-1 cells were dispensed into the wells of solid, white, tissue culture treated Greiner 1,536-well plates. Library compounds and positive control, Glyburide, were pin-transferred (23 nL) by a Kalypsys pin-tool equipped with a 1,536-pin array, resulting in final compound concentration ranges of 2.5 nM to 57.5 uM. After 1 hr of cell culture incubation (37 °C, 5% CO2), 1 microL of 1 microg/mL lipopolysaccharide (250 ng/mL, final) and 5 mM ATP (1.25 mM, final) were added to stimulate the cells. After 16 hr of cell culture incubation with the compounds, 1.5 uL of anti-IL-1B acceptor beads (6 ug/mL, final) and biotinylated antibody (0.6 nM, final) were added to the plate, followed by a 1 hr incubation at ambient temperature. To detect the secreted IL-1B, 1.5 uL of AlphaLISA SA-Donor beads (24 ug/mL, final) were added, followed by 30 min of incubation in the dark at ambient temperature. The AlphaLISA signal was read by a PerkinElmer EnVision plate reader with an ultrasensitive luminescence detector and 1536 Plate HTS AlphaScreen aperture (excitation of 680nm and emission of 615nm).
In general terms: In qHTS, concentration-response curves come from the screen itself.
As for `Cc1cccc(NC(=S)Nc2ccc(Cl)c(Cl)c2)c1`, the activity change was -89.5% (active). For `Cc1cccn2c(=O)c(/C=C(\C#N)S(=O)(=O)c3ccc(Cl)cc3)c(N3CCC(C(N)=O)CC3)nc12` the value was 0%. For `CCOC(=O)N1CCN(C(=O)CSc2nc(=O)n3cccc(C)c3n2)CC1` the value was -6.68%; for `Cc1ccc2c(C)c(C(=O)N(C)Cc3ccncn3)oc2c1C`, 13.6%. In the case of `Cc1ccc(CNC(=O)CCNC(=O)Cn2ccc3ccccc3c2=O)cc1`, the activity change is -21.6%. With `CC(=NNC(=S)N1CCCCCC1)c1ccccn1`, the activity change is -106% (active). Turning to `Cc1cccc(C(=O)N2CCN(S(=O)(=O)N3CCCCC3)CC2)c1`, the activity change was 0%. For `CCCCSc1nc2c(c(=O)n1CC)SC(C)C2` (centres undefined) the value was 25.4%; for `CCOC(=O)C(=CNc1cccc(C)n1)C(=O)OCC`, 16.2%; for `O=[N+]([O-])c1cccc(/C=N/Nc2ncc(Br)cn2)c1`, -8.3%. For `CC(=O)c1ccc(-c2cnc3c(NC=O)cc(-c4cccc(NS(C)(=O)=O)c4)cn23)cc1` the value was -68.2% (active). For `COc1ccc(NS(=O)(=O)c2ccc(N3CCOCC3)c(NC(=O)/C=C/C(=O)O)c2)cc1` the value was 12.3%.

For `Cc1ccc(C(=O)N[C@H](C(=O)N2CCN(c3ncccn3)CC2)C(C)C)cc1`, the activity change was -11.5%. Then `COc1ccc(CNc2ncnc3ccccc23)cc1`, with -5.53%; and `O=C(NCc1ccc(Cl)c(Cl)c1)c1cccnc1`, with 3.6%.

Turning to `CCCCn1c(N)c(N(CCOC)C(=O)c2sc3ccccc3c2Cl)c(=O)[nH]c1=O`, the activity change was -21.6%. Then `COc1ccc(-c2ccc(CNCCCN3CCOCC3)o2)cc1Cl`, with -66% (active). For `O=c1[nH][nH]c2c1[C@H](c1ccc(Cl)cc1)O[C@H](CCc1ccccc1)C2` the value was -5.73%. For `CCOC(=O)CSc1nc(N2CCOCC2)c2c(c1C#N)CC(C(C)C)OC2` (centres undefined) the value was 56.1%; for `CC(Nc1ccc([N+](=O)[O-])cc1[N+](=O)[O-])c1ccccc1` (centres undefined), 5.52%; for `CC(=O)c1c(N2CCN(c3ccc(F)cc3)CC2)nc(=S)n(-c2ccccc2)c1C`, -79.7% (active).

As to `S=C(Nc1ccc(Br)cc1Cl)NC1CCN(Cc2ccccc2)CC1`, the activity change was -75.9% (active). For `CCOC(=O)c1oc2ccccc2c1NC(=O)c1cccs1` the value was -2.68%. For `CC(=O)Nc1ccc(CNc2nc(NCCN(C)C)nc3cc(-c4ccccc4)sc23)cc1`, the activity change is -108% (active). Then `C=CCn1c(COc2ccc(F)cc2)nnc1SCC(=O)Nc1cccc(S(N)(=O)=O)c1`, with -56.5% (active). For `O=C(Nc1cccc2ccccc12)NC1CC1` the value was -13.6%; for `Cc1ccc([C@H]2N[C@]3(CCCN(CC4CCCCC4)C3=O)[C@H]3C(=O)N(Cc4ccccc4)C(=O)[C@@H]23)cc1`, -9.33%; for `COc1ccc(-c2cc(NC(C)=O)c3ncc(-c4cc(OC)c(OC)c(OC)c4)n3c2)cn1`, 41.4%. As to `O=C(NCCc1ccc(Cl)cc1)c1cccc(N2CCCC2=O)c1`, the activity change is -5.88%. On to `O=C(CN1CCN(c2ccc(O)cc2)CC1)Nc1ccc(-c2ccccc2)cc1`, for which the activity change was 12.4%. Then `COc1cccc(NC(=O)C2(C)CCN2Cc2ccccc2Cl)c1` (centres undefined), with -11.6%; and `COc1cccc(/C=N/Nc2cc(C)nc(-c3ccccc3O)n2)c1O`, with -99.4% (active); and `COc1ccc(-c2nc3ccccc3c(=O)n2CCc2ccc(O)cc2)cc1`, with -13%. For `COc1ccccc1NC(=O)CC(NCCN(C)C)C(=O)O` (centres undefined) the value was 12.6%. For `COc1cccc2c1OCC(CN1CCN(C3CCCCC3)C(CCO)C1)=C2` (centres undefined) the value was 18.2%; for `COc1ccc2c(c1OC)C(=O)OC2Nc1nc(-c2ccccc2)cs1` (centres undefined), -117% (active). On to `CC(C)(C)c1cc(=O)n2c(nc3ccccc32)[nH]1`, for which the activity change was -74.5% (active). Turning to `COc1cc(C(=O)N2CCN(S(=O)(=O)c3ccc(C(C)C)cc3)CC2)ccc1OCC(=O)N1CCOCC1`, the activity change was -21.1%. For `Cc1ccc(C(=O)OCC(=O)NC2CCCCCCC2)cc1C` the value was 8.07%; for `OC[C@H]1O[C@@H](c2nc(-c3nc(-c4ccc(F)cc4)no3)cs2)[C@H](O)[C@@H](O)[C@H]1O`, 2.39%; for `CC(=O)N1CC(C)c2scc(C)[n+]2-c2ccccc21` (centres undefined), -71.4% (active). For `CCN(CC)CCN(C)C(c1ccnc2ccccc12)c1nnnn1-c1ccc2c(c1)OCCO2` (centres undefined) the value was -3.67%; for `CCn1nc(C)c(NC(=O)/C=C/c2ccc(OC)c(COc3ccc(Br)cc3)c2)c1C`, -50.3% (active); for `CCN(CC)S(=O)(=O)c1ccc(N2CCOCC2)c(NC(=O)C2COc3ccccc3O2)c1` (centres undefined), -0.208%.

On to `O=C(Nc1ccncc1)c1cc2ccccc2o1`, for which the activity change is -4.22%.

In the case of `CC(=O)N(Cc1cc(=O)[nH]c2ccccc12)c1ccc(C)cc1C`, the activity change was 1.3%. As for `O=C(NCc1cccnc1)c1cc(C2CCCN(C(=O)CCCc3ccccc3)C2)on1` (centres undefined), the activity change is 24.4%. Take `O=C(COc1ccc(Br)cc1)OCC(=O)c1ccc[nH]1`: the activity change was -7.68%.

`COc1ccc(-c2ccc(C(=O)NC(C)C)c3occc23)c(C)c1`: the activity change is -6.78%. For `O=C1Nc2ccccc2-n2nnnc2C1N1CCN(c2cccc(C(F)(F)F)n2)CC1` (centres undefined) the value was -29.2%; for `CC1=C(C(=O)N2CCOCC2)CC(CC(=O)NCCCN(C)C)C(=O)N1Cc1ccc(C(C)(C)C)cc1` (centres undefined), -21.9%. Then `O=C(Nc1cccnc1)c1cc([N+](=O)[O-])ccc1Cl`, with 0%; and `C[C@H]1CN([C@@H](C)CO)C(=O)c2cc(Br)cnc2O[C@H]1CN(C)S(=O)(=O)c1cccs1`, with -17.5%; and `CCOC(=O)N1CCC(N2Cc3cccc(C(=O)Nc4c(C)cccc4CC)c3C2=O)CC1`, with -55.1% (active). Then `Cc1ccc(Nc2nc(Cl)c(C=O)s2)cc1`, with -13.1%; and `COc1ccc(C(=O)NCC(=O)N/N=C/c2cccnc2)cc1`, with 16.9%. For `C=CCN(N=Nc1cccc([N+](=O)[O-])c1)c1cccc([N+](=O)[O-])c1`, the activity change was -16.1%.

Consider `COc1ccc(C(C(=O)Nc2c(C)cccc2C)N2CCN(c3ccc(C)cc3)CC2)cc1` (centres undefined), for which the activity change is -9.64%. For `CC1CCC2(CC1)NC(=O)N(CC(=O)NCc1ccco1)C2=O` (centres undefined) the value was 5.54%; for `O=C(CSCc1ccc([N+](=O)[O-])cc1)Nc1cccc(C(=O)Nc2ccccc2C(=O)O)c1`, 13.4%; for `CC(=O)Nc1cccc(NC(=O)c2ccc3c(c2)CCN3S(C)(=O)=O)c1`, -15.8%.

For the compound `O=C(Nc1ccc(Cl)cc1)Nc1ccc(C(=O)N2CCOCC2)cc1`, the activity change is -29.9%. Then `CCCCCc1c(Cc2ccccc2)ncn1CCc1ccccc1OC`, with -55.8% (active); and `CC1(C(=O)NCc2cccc3ccccc23)CCN1Cc1ccc(-c2ccccc2)o1` (centres undefined), with -22.3%; and `COC(=O)c1ccccc1Oc1c(F)c(F)nc(N2CCOCC2)c1F`, with 5.09%. For `CCOC(=O)[C@]12CCC=C1N(Cc1cccc3ccccc13)C(=O)[C@H](CC(=O)NCc1cccc(C(F)(F)F)c1)C2` the value was -21.1%. Then `Cc1cccc(N(C(=O)Cc2cccs2)C(C(=O)NC2CCCC2)c2ccsc2)c1` (centres undefined), with 0%; and `Cc1cccc(NC(=S)Nc2ccc3cn[nH]c3c2)c1`, with -16.5%.

As to `COc1ncnc2c1ncn2CCCNCCN1CCOCC1`, the activity change was 44.5%. Then `O=C(NCc1ccc(F)cc1)c1cc(C2CCCCN2C(=O)C2CCCCC2)on1` (centres undefined), with -0.0267%.

As for `CC(=O)Nc1ccccc1C(=O)C(=O)Nc1ccc(F)cc1`, the activity change is 6.97%. For `COc1ccccc1-c1nnc(-c2ccc(F)cc2)o1` the value was 6.31%; for `COc1ccc2c(c1)c(=Cc1ccc(N(C)C)cc1)c1cc(-c3ccccc3)[n+](C)n12`, -118% (active).

On to `O=C(NCc1ccccn1)Nc1ccc(Cl)cc1`, for which the activity change was -6.13%. Then `CC(C)C(C)(C#N)NC(=O)CSc1nc2scc(-c3ccccc3)c2c(=O)[nH]1` (centres undefined), with 18.7%. Take `O=C(Nc1cccc(S(=O)(=O)Nc2ccc(Cl)cc2)c1)c1ccc2c(c1)OCCO2`: the activity change is -81.3% (active). For `Cc1cc(O)ccc1NC1=CC(=O)CC(C)(C)C1` the value was -0.895%. Then `CCn1cc(C(=O)NCCCN2CCCCCC2)c(=O)c2cc(S(=O)(=O)N3CCc4ccccc4C3)ccc21`, with -60.8% (active). For `CCCOc1ccc(F)cc1-c1cc(C(=O)Nc2ccc(F)c(Cl)c2)[nH]n1` the value was -11.9%; for `CN(CC(=O)NCC(c1ccccc1)N1CCCC1)S(=O)(=O)c1ccc(Cl)cc1` (centres undefined), -22.9%. For the compound `Nc1ncnc2c1ncn2[C@@H]1O[C@H](C(=O)N2CCSC2)[C@@H](O)[C@H]1O`, the activity change was 3.32%.

As to `CCO/N=C(/C)c1c(O)cc(-c2ccccc2)n(-c2ccccc2)c1=O`, the activity change is 17.3%. `CCC(C(=O)NC1CCCC1)N(C(=O)c1snc(C(N)=O)c1N)c1ccc2c(c1)OCCO2` (centres undefined): the activity change is -12.2%. In the case of `COC(=O)C1(C(=O)OC)C/C=C\CN(S(=O)(=O)c2ccccc2[N+](=O)[O-])CCC1`, the activity change is 18.1%. With `O=C(Nc1ccc(F)cc1)N1CCN(c2ccc(F)cc2)CC1`, the activity change is 2.96%. Then `CCn1nc(C(=O)NNC(=O)C2CSC3(C)CCC(=O)N23)c2ccccc2c1=O` (centres undefined), with 4.8%; and `COC(=O)CSc1nnc(NC(=O)CCc2ccccc2)s1`, with 12.3%. Then `CCn1ccnc1CN1CCCC(C(=O)c2ccc3c4c(cccc24)CC3)C1` (centres undefined), with -69.4% (active); and `O=C1C=C(NS(=O)(=O)c2ccccc2)C(=O)c2ccccc21`, with -0.814%; and `Cc1cc(Cl)ccc1OCCCC(=O)NCc1ccncc1`, with -6.96%.

With `O=C(CNC(=O)c1cc(S(=O)(=O)N2CCOCC2)ccc1N1CCCC1)Nc1ccc(F)c(F)c1`, the activity change is -54% (active). Then `CC(Cc1cccs1)N(Cc1ccc(Cl)cc1)C(=O)c1ccncc1` (centres undefined), with 20.4%. As to `O=C(c1ccc(Cn2cc([N+](=O)[O-])cn2)o1)N1CCCC1`, the activity change was 13.7%. Then `COc1ccc2[nH]c(C(=O)N/N=C/c3cc(OC)c(OC)c(OC)c3)cc2c1`, with -6.28%.
